Inconclusive results are not listed. Active and inactive are the calls of the source. Calls come from the whole dose curve.

The values that follow come from PubChem BioAssay (Tox21).

A short description of this assay: qHTS assay to identify small molecule agonists of the NFkB signaling pathway - cell viability counter screen (AID 1159515). Note: nearly all actives have a fitted effect of over 55% in size. As to conditions: NFkB-bla ME-180 viability, CellTiter-Glo luminescence, 5 h; series mostly up to 61 µM. The text has this: National Center for Advancing Translational Sciences [NCATS]
NIH Chemical Genomics Center [NCGC]
U.S. Environmental Protection Agency [EPA]
National Institutes of Environmental Health Sciences [NIEHS]
National Toxicology Program [NTP]
U.S. Food and Drug Administration [FDA]
Transcription factors and their stimulated target gene expression play pivotal roles across many cellular processes including responses to environmental stimuli. Proper regulation of associated pathways is critical to maintain cell health and function. Constitutive activation of transcription factor pathways has been implicated in tumors as it may block cellular functions such as apoptosis and lead to invasion and metastasis. One important transcription factor that stimulates gene expression in response to cytokines, UV radiation, and other stimuli is nuclear factor-kappa B (NFkB). To measure activation of the NFkB pathway, the CellSensor NFkB-bla ME-180 cell line (Life Technologies, Carlsbad, CA) that stably expresses beta-lactamase reporter gene under the regulation of a NF-kB response element was used. This assay allows measurement of the NFkB pathway activity induced by compounds in a ME-180 cell line. This system quantitates NF-kB activity using a FRET-based assay system where beta-lactamase expression disrupts FRET, allowing for fluorescent measurement of activity. This cell line has been used to screen the Tox21 10K compound library and to identify compounds that induce the NFkB pathway activity. The cytotoxicity of the Tox21 compound library against the NFkB-bla ME-180 cell line was tested in parallel by measuring cell viability using the CellTiter-Glo assay in the same wells.
Tox21 Assay Protocol Summary:
NFkB-bla ME-180 cells were dispensed at 2,000 cells/6 uL of assay medium per well into black wall/clear-bottom 1536-well plates using a Multidrop Combi (ThermoFisher Scientific, Waltham, MA) dispenser. After the assay plates were incubated at 37 C and 5% CO2 for an overnight, 23 nL of compounds dissolved in DMSO, positive controls or DMSO only was transferred to the assay plate by a Pintool station (Kalypsys, San Diego, CA). The assay plates were incubated at 37 C and 5% CO2 for 5 hr. One uL of LiveBLAzer B/G FRET substrate (Life Technologies) was added using a Flying Reagent Dispenser (Aurora Discovery, San Diego, CA) and the plates were incubated at room temperature for 1.5 hr. Fluorescence intensity (405 nm excitation, 460 nm and 530 nm emissions) was measured using an Envision plate reader (PerkinElmer, Shelton, CT). For cytotoxicity, 3 ul/well of CellTiter-Glo reagent was added into the assay plates using an FRD. After 30 min incubation at room temperature, the luminescence intensity was measured using a ViewLux plate reader (PerkinElmer).
(In general: In qHTS, concentration-response curves come from the screen itself.)
In the case of `C/C=C1\C(=O)C[C@H]2[C@@H]3CCC4=CC(=O)CC[C@]4(C)[C@H]3CC[C@]12C`, the result was inactive.

On to `Oc1cc(O)c2c(c1)O[C@H](c1ccc(O)c(O)c1)[C@H](O)C2`, for which the molecule was called inactive. The value for `N#CCN(CC#N)CCN(CC#N)CC#N` was “inactive”; that for `COc1cc(C(=O)N2CCOCC2)cc(OC)c1OC` was “inactive”. To `COc1nc(C)nc(N)n1` belongs “inactive”; to `Fc1ccccc1-c1ccccc1`, “inactive”. To `CCCCCN(CCCCC)C(=O)C(CCC(=O)O)NC(=O)c1ccc(Cl)c(Cl)c1` (stereo not given) belongs “inactive”; to `Cc1c(C)n(CCN(C)C)c2ccc(C(=O)OCCN(C)C)cc12`, “inactive”. For the molecule `C=CC(=O)N1CCOCC1`, the result was inactive. The value for `NC(=O)c1c(Cl)cccc1Cl` was “inactive”; that for `Nc1ncnc2c1ncn2Cc1c(F)cccc1Cl` was “inactive”.

With `C=CCn1c(=O)n([C@@H]2O[C@H](CO)[C@@H](O)[C@H]2O)c2nc(N)[nH]c(=O)c21`, the molecule was called inactive. For `N#CC1(O)CCCCC1`, the result was inactive.

Take `CCCCOCC(C)OCC(C)O` (stereo not given): the molecule was called inactive. The value for `CCN(CC)C(=O)c1ccc(O)c(OC)c1` was “inactive”; that for `c1ccc(CCCc2ccccn2)cc1` was “inactive”. To `C=C(C)C(=O)OCCC(C)OC(=O)C(=C)C` (stereo not given) belongs “inactive”; to `Nc1cc(C(Cl)=C(Cl)Cl)c(S(N)(=O)=O)cc1S(N)(=O)=O`, “inactive”.

For the molecule `Cc1ccccc1C(=O)O`, the molecule was called inactive.

For `C1CCCCCCCCCCC1`, the molecule was called inactive.

In the case of `CO`, the molecule was classed as inactive.

With `CCCC(C)C(=O)O` (stereo not given), the outcome was inactive. Take `COc1cc(O)cc(O)c1`: the result was inactive. The value for `CC(C)=CCC/C(C)=C/C(=O)O` was “inactive”. The value for `CC(C)=CC(=O)O` was “inactive”. The value for `CC(C)c1ccc2oc3nc(N)c(C(=O)O)cc3c(=O)c2c1` was “inactive”. As for `C=CC(=O)OCCCCCC`, the call was inactive.

On to `CCCCCCC(=O)OCC`, for which the outcome was inactive.

As to `CCO[Si](C)(OCC)OCC`, the molecule was called inactive. To `CCCCCCCCCCCCCCCCCCOCC(O)CO` (stereo not given) belongs “inactive”. For `NS(=O)(=O)c1cc(C2(O)NC(=O)c3ccccc32)ccc1Cl` (stereo not given), the molecule was classed as inactive. The value for `Cc1nccn1CC1CCc2c(c3ccccc3n2C)C1=O` (stereo not given) was “inactive”. To `O=C(CCOCCOCCOCCOCCC(=O)Nc1c(I)cc(I)c(C(=O)O)c1I)Nc1c(I)cc(I)c(C(=O)O)c1I` belongs “inactive”; to `Cc1ccc(N)cc1[N+](=O)[O-]`, “inactive”; to `CCCCc1ccc2cccc(S(=O)(=O)O)c2c1`, “inactive”.

In the case of `C#CC(C)(O)CC(C)C` (stereo not given), the call was inactive. In the case of `CCCCCCCCCCC1CO1` (stereo not given), the molecule was classed as inactive.

For the molecule `OC1OC[C@@H](O)[C@H](O)[C@H]1O` (stereo not given in full), the molecule was called inactive.

For `CC1=CCC2C(C1)C2(C)C` (stereo not given), the molecule was classed as inactive. On to `CN(C)CCOC(c1ccc(Cl)cc1)c1ccccn1` (stereo not given), for which the molecule was called inactive.
